Compound activity (PubChem)
DRD3 antagonist – qHTS of D3 Dopamine Receptor Antagonist: qHTS; D(3) dopamine receptor (Homo sapiens), P35462; D3R cells, DiscoveRx beta-arrestin luminescence, antagonist mode; active compounds read low; max response, negative = inhibition, %; 360,000 compounds, 2.5% hits; in the data active means max response below about -50%; inconclusive means no clear call, values can overlap the other calls; further: on the % scale 0 is the no-effect control and ±100 the full control effect
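Cells plated overnight at 1500 cells/well, then exposed to library compounds with dopamine controls for 90 minutes at 37 degrees C. DiscoveRx reagent added for 30–60 minutes at room temperature; luminescence read, quantitative HTS format.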
PI4K2A block – qHTS for small molecular inhibitors of PI4K2A. Phosphatidylinositol 4-kinase type 2-alpha (Homo sapiens), Q9BTU6. purified PI4K2A, ADP-Glo luminescence, 1 h; active compounds read low. activity change, negative = inhibition, % at 76.9 µM. 420,000 compounds, 0.13% hits. AID 1346378, 2018; in the data active means activity change below about -50%; inconclusive means mostly about -30% to -49%;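 further: -100% = wells without enzyme as full effect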
Target sequence (Q9BTU6 whole entry, looked up): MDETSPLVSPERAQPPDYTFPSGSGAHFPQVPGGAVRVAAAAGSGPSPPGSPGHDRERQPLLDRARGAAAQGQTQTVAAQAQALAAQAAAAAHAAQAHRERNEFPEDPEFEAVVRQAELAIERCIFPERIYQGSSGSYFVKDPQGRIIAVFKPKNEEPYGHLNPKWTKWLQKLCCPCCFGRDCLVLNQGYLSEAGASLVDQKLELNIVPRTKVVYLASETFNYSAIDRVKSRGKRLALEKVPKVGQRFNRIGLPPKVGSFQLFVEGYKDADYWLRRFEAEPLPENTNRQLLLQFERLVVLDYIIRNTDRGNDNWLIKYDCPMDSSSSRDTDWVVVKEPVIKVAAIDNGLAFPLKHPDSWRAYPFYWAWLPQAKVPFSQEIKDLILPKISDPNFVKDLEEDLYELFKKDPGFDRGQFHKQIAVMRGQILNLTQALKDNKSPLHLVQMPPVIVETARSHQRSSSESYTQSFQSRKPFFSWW
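In this quantitative HTS, ADP production by PI4K2A was quantified luminescently after 1 h at ambient temperature; 100 microM adenosine served as plate-quality control.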
LDHA inh – qHTS assay for inhibitors of human lactate dehydrogenase; AID 1347041, 2019; L-lactate dehydrogenase A chain (Homo sapiens), P00338; purified LDHA, NADH/diaphorase-resazurin fluorescence; active compounds read low; activity change, % (values are at about 110 or 230 µM); 480,000 compounds, 0.15% hits; in the data active means activity change below about -30%; inconclusive means mostly about -25% to -30%;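 further: plate controls were DMSO wells for no effect and wells without enzyme for full effect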
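Human LDH5 at 2 nM final in Tris HCl pH 7.4 with 0.06 mM NADH and 0.2 mM pyruvate, reacted 5 minutes at room temperature. Remaining NADH coupled via diaphorase/resazurin; resorufin fluorescence read at 0 and 20 minutes, normalized to enzyme-free and DMSO wells.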
pAkt inh – HTS Assay for Inhibitors of Akt Phophorylation: Primary Screen; activity change, % for hits at 50 µM; AID 651550, 2012; Neuro2A IGF-stimulated pAkt S473 HTRF, 20 min; active compounds read low; 360,000 compounds, 0.32% hits; in the data active means activity change below about -80%; inconclusive means mostly about -51% to -80%; further: on the % scale 0 is the no-effect control and ±100 the full control effect
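Single-point screen (50 µM final compound) in Neuro2A cells stimulated 20 min with 6 nM IGF at 37 deg C. After lysis, Ser473-phosphorylated Akt read by HTRF (ex 330 nm, em 615/665 nm) as the 665/615 ratio.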
DRD3 agonist – qHTS of D3 Dopamine Receptor Agonist: qHTS; max activation, %; AID 652048, 2013; 410,000 compounds, 0.58% hits; D3R DiscoveRx beta-arrestin cells, luminescence, 90 min; in the data active means max activation above about 30%; further: 0% is about no effect
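Cells at 1500/well, incubated overnight, then treated with pinned compounds (dopamine as control) for 90 min at 37 degrees C. DiscoveRx reagent added for 30 - 60 minutes at room temperature; luminescence read.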
RGS4 inh – Inhibitors of Regulator of G Protein Signaling (RGS) 4: qHTS. Regulator of G-protein signaling 4 (Homo sapiens), P49798. Transcreener GDP fluorescence polarization, RGS4-accelerated GTP hydrolysis. Potency, µM (highest dose often 114 µM), for the others: at the highest dose activity change, negative = inhibition, usual class: inhibitors. 390,000 compounds, 0.039% hits; active means well fitted inhibition curve with a large enough effect; inconclusive means small, poorly fitted or top-dose-only effect; inactive means no such curve, though single readings can be large or run the other way; further: potency means the concentration at half of the fitted maximal effect; on the % scale 0 is the no-effect control and ±100 the full control effect; nearly all actives have a fitted effect of over 75% in size
Target sequence (P49798 whole entry, looked up): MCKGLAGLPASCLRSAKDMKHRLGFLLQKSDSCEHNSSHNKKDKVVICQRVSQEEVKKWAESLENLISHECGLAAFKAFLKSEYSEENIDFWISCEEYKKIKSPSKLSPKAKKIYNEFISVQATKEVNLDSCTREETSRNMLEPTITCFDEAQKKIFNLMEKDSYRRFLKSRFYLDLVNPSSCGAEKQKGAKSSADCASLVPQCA
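MLSMR compounds (23 nl, pin-transferred) preincubated 10 min at room temperature with a 500nM (2x) first reagent, then RGS4 at 900nM (2x) plus Transcreener GDP mix added; fluorescence polarization (620/688 nm) read before and after 90 min at 30 °C.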
An asterisk follows results filed as active; i = inactive; u = inconclusive; x = not tested or not shown; ! = not confirmed by another sample; [ ] = dose if it differs, or a comment. Hits are enriched below; roughly 2.8% of the tested compounds scored in any of these assays.

SMILES	DRD3 antagonist	PI4K2A block	LDHA inh	pAkt inh	DRD3 agonist	RGS4 inh
Cc1ccc(Cl)cc1N1CCN(S(=O)(=O)c2ccc3c(c2)CC(=O)N3C)CC1	-14	-2	-3	i	69*!	-6%
Cn1nnc2c(N3CCN(c4ccccc4F)CC3)ncnc21	x	-1	-4	x	-3	-3%
Cc1cccc(-c2nc(C#N)c(N3CCCCC3)o2)c1	-17	0	-3	i	-6	10%
Cc1cccc(/C=C(/C#N)c2ccc(C(F)(F)F)cn2)c1	x	x	-4	x	x	x
CCn1c(CSc2nc3ccccc3s2)nnc1SCC(N)=O	-16	3	-4	i	-1	0%
CC1=NN(c2ccc(S(=O)(=O)O)cc2C)C(=O)C1	u	-68*	-1	i	11	-28%
O=C(O)CC/C=C\CC[C@H]1[C@@H](N2CCCCC2)[C@@H](O)C[C@@H]1OCc1ccc(-c2ccccc2)cc1	x	x	x	x	x	8.4µM*
CN1CC(=O)N2C(c3cccc([N+](=O)[O-])c3)c3[nH]c4ccccc4c3C[C@H]2C1=O (some centres not stated)	-20	1	-3	i	-4	12%
N#Cc1ccccc1CNc1ccc(F)cc1Cl	x	x	7	x	x	x
CCOc1ccc2nc(S(N)(=O)=O)sc2c1	43	-4	-80*	i	7	0%
O=C(CCNC(=O)c1ccc(Cl)cc1)NC1CCCCCC1	6	3	-5	i	-4	-22%
CC1=NN(c2ccccc2)C(=O)/C1=C/C=C/C=C/N(C)C	-69*	u	21	i	-16	-26%
Cc1ccc(C(=O)c2c3ccc(N)cc3nn2CCC(N)=O)cc1	-73*	-9	10	i	-13	-37%
CC1(CCC#N)N=C(SCCC#N)N(c2ccccc2)C1=O (configuration not stated)	16	0	-9	-117%*	3	-27%
COC(C[C@@H]1O[C@@H]1[C@@H](O)[C@H](C)OCc1ccccc1)OC	0	-2	4	i	1	-1%
CCOC(=O)C1=CN(Cc2ccc(F)cc2)C=C(C(=O)OCC)C1c1ccc(O)cc1	x	x	-1	x	x	x
COc1cc(/C=C(\C#N)C(=O)c2ccc(O)c(O)c2)cc(I)c1O	0	-4	-44*	i	40*	u
COC(=O)c1ccc(NC(=O)c2cccc(OC)c2)cc1	20	-51*	-5	i	-2	-1%
O=C(CN1CCCCC1)Nc1ccc(S(=O)(=O)NC2CCCCC2)cc1	-51*	-3	-15	x	-8	1%
CN(CC(=O)Nc1ccccc1Cl)C(=O)COC(=O)c1nc(Cl)c(Cl)c(Cl)c1Cl	-67*	-10	-3	i	-6	-4%
O=C1CCCN1c1cc(Cl)cc(Cl)c1	-55*	0	-9	i	-24	13%
CNC(=O)NC(=O)C(C)OC(=O)c1csc(NCc2ccccc2)n1 (configuration not stated)	x	x	-3	x	x	x
COc1cccc(-c2nnc(SCC(=O)Nc3cc(C)ccc3OC)n2N)c1	6	3	-18	-119%*	0	2%
O=C1C(=C(c2ccccc2)N2CCOCC2)Cc2ccccc21	-125*	3	0	i	-20	x
Cc1cc2nc3c(nc2cc1C)C1(C(=O)N(C)C)CCC3(C)C1(C)C (configuration not stated)	0	2	-3	-110%*	1	-28%
SMILES	DRD3 antagonist	PI4K2A block	LDHA inh	pAkt inh	DRD3 agonist	RGS4 inh
COCC(C)NC(=O)C1CCN(Cc2ccc(C)cc2)CC1 (configuration not stated)	x	x	0	x	x	x
Cc1cc(C(=O)OCC(=O)NC(=O)NC(C)(C)C)c2ccccc2n1	x	x	5	x	x	x
CCN1c2ccccc2-c2nc3ccccc3n2C1c1ccco1 (configuration not stated)	-50*	-3	3	i	1	-13%
CCCC(=O)N1CCCCC1C(=O)O (configuration not stated)	x	x	2	x	x	x
COC(=O)CCC(=O)NC(=S)Nc1ccc(S(=O)(=O)Nc2cc(OC)nc(OC)n2)cc1	7	1	-5	i	1	-24%
CC1CN(CCCOc2ccccc2[N+](=O)[O-])CC(C)O1 (configuration not stated)	-59*	12	u	i	-50	24%
Cc1cc(F)ccc1NC(=O)c1ccn(Cn2nnc(-c3ccccc3)n2)n1	x	x	8	x	x	x
COc1ccc(CN2CCC(Cc3ccccc3)CC2)cc1OC	u	4	-9	i	-18	32%
O=C1/C(=C/c2cccc(O)c2)SC(=S)N1CC1CCCO1 (configuration not stated)	0	8	-1	i	-1	-42%
O=C(Nc1ccccc1)N(CCCN1CCOCC1)Cc1cc2cc3c(cc2[nH]c1=O)OCCO3	-9	-10	-1	i	-5	23%
Cc1ccc(S(=O)(=O)N(C)c2ccc(C(=O)NCC(c3ccccc3)N3CCCC3)cc2)cc1 (configuration not stated)	-64*	0	1	i	-15	x
N#C/C(=N\Nc1ccccc1Cl)C(=O)c1ccccc1	1	3	-7	i	3	6%[11.4 µM]
CCc1c(C)sc(NC(=O)C(F)(F)C(F)(F)C(F)(F)F)c1C#N	x	x	-19	x	x	x
COC(=O)c1cccc(CNC(=O)c2ccccc2C(=O)O)c1	x	x	1	x	x	x
